“And” between values parts separate entries of the source, which are not always exact repeats. Identical values can stand only once. The source made the active and inactive calls. The call rests on the fitted dose curve.
experiment: qHTS drug screen for cell cycle checkpoint inhibitors in PARPi-resistant BRCA-mutant ovarian cancer cell lines. (AID 1963452); conditions: PEO1/OlaR viability, CellTiter-Glo luminescence, 96 h; stronger effect = lower value
How it was run: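 PEO1, PEO4 and PEO1/OlaR ovarian cancer cells, 600 per well, exposed 96 h at 37C to a dilution series. Viability read by CellTiter-Glo luminescence, normalized to DMSO and empty wells; activity summarized as Z-AUC.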

Structure (SMILES)	Z-AUC
CC(C)(O)c1cc2nc(-c3cnc(N)nc3)nc(N3CCOCC3)c2s1	-1.37 (inactive)
CN1CC[C@@H](c2c(O)cc(O)c3c(=O)cc(-c4ccccc4Cl)oc23)[C@@H](O)C1	-0.536 (inactive)
COc1cccc(Nc2c(C(N)=O)cnc3c(C)cc(S(=O)(=O)c4cccc(C(=O)N(C)C)c4)cc23)c1	-0.363 (inactive)
Cc1ccc(CN2CCNCC2)cc1NC(=O)CNc1ccc(F)c(F)c1	-0.297 (inactive)
COC(=O)Nc1nc2ccc(C(=O)c3ccc(F)cc3)cc2[nH]1	-0.379 (inactive)
O=C(CCCCCCC(=O)Nc1ccc([C@H]2O[C@@H](CSc3nc(-c4ccccc4)c(-c4ccccc4)o3)C[C@@H](c3ccc(CO)cc3)O2)cc1)NO	0.612 (inactive)
COc1cc2ncn(-c3cc(OCc4ccccc4C(F)(F)F)c(C(N)=O)s3)c2cc1OC	-1.24 (inactive)
COc1cc2c(Oc3ccc4[nH]c(C)cc4c3F)ncnc2cc1OCCCN1CCCC1	-0.035 (inactive)
COc1cc(-c2nn(C3CCC(N4CCN(C(C)=O)CC4)CC3)c3ncnc(N)c23)ccc1NC(=O)c1cc2ccccc2n1C (centres undefined)	-1.39 (inactive)
CCCCCN(CCC12CC3CC(CC(C3)C1)C2)C(=O)NCCCc1ccncc1	-0.0878 (inactive)
COc1c(OCCCN2CCOCC2)ccc2c3n(c(=NC(=O)c4cnc(N)nc4)nc12)CCN3	-1.27 (inactive)
Cc1c(Cn2c(C)nc3c(C(=O)O)cc(N4CCOCC4)cc32)cccc1C(F)(F)F	0.672 (inactive)
NCC(=O)Nc1ccc(-n2nc(C(F)(F)F)cc2-c2ccc3c(ccc4ccccc43)c2)cc1	0.362 (inactive)
Cc1c(NC(=O)OC[C@@H]2COCCN2)cn2ncnc(Nc3ccc4c(cnn4Cc4cccc(F)c4)c3)c12	-1.36 (inactive) and 1.21 (inactive)
COc1ccc(CC2c3cc(OC)c(OC)cc3CC[N+]2(C)CCC(=O)OCCCCCOC(=O)CC[N+]2(C)CCc3cc(OC)c(OC)cc3C2Cc2ccc(OC)c(OC)c2)cc1OC (centres undefined)	0.349 (inactive)
Cc1cnc(-c2cnc(NCCNc3ccc(C#N)cn3)nc2-c2ccc(Cl)cc2Cl)[nH]1	1.35 (inactive)
CS(=O)(=O)c1ccc(-c2cnc(N)c(C(=O)Nc3ccccc3)n2)cc1	-0.54 (inactive)
COc1cc(C(=O)NS(=O)(=O)c2ccccc2C)ccc1Cc1cn(C)c2ccc(NC(=O)OC3CCCC3)cc12	1.83 (inactive)
COC(=O)Nc1ccc(-c2nc(N3CCOCC3)c3cnn(C4CCN(Cc5cccnc5)CC4)c3n2)cc1	-0.964 (inactive)
COc1ccc2c(OCc3nnc4ccc(-c5ccccc5)nn34)ccnc2c1	-0.0998 (inactive)
CCCn1c(=O)c2[nH]c(-c3cnn(Cc4cccc(C(F)(F)F)c4)c3)nc2n(CC)c1=O	1.35 (inactive)

same assay, conditions: PEO1/OlaR viability, CellTiter-Glo luminescence, 96 h; measured here: PEO1 parental Z-AUC; stronger effect = lower value

Structure (SMILES)	Z-AUC
CC(C)(O)c1cc2nc(-c3cnc(N)nc3)nc(N3CCOCC3)c2s1	-1.91
CN[C@H]1CCc2cc(OC)c(OC)c(OC)c2-c2ccc(OC)c(=O)cc21	-1.41
CN1CC[C@@H](c2c(O)cc(O)c3c(=O)cc(-c4ccccc4Cl)oc23)[C@@H](O)C1	-1.36
COc1cccc(Nc2c(C(N)=O)cnc3c(C)cc(S(=O)(=O)c4cccc(C(=O)N(C)C)c4)cc23)c1	0.84
CC(C)[C@H](C(=O)Nc1ccc(C(=O)NO)cc1)c1ccccc1	-1.53
Cc1ccc(CN2CCNCC2)cc1NC(=O)CNc1ccc(F)c(F)c1	-0.179
COC(=O)Nc1nc2ccc(C(=O)c3ccc(F)cc3)cc2[nH]1	-1.33
O=C(CCCCCCC(=O)Nc1ccc([C@H]2O[C@@H](CSc3nc(-c4ccccc4)c(-c4ccccc4)o3)C[C@@H](c3ccc(CO)cc3)O2)cc1)NO	1.26
COc1cc2ncn(-c3cc(OCc4ccccc4C(F)(F)F)c(C(N)=O)s3)c2cc1OC	-0.678
COc1cc2c(Oc3ccc4[nH]c(C)cc4c3F)ncnc2cc1OCCCN1CCCC1	0.995
COc1cc(-c2nn(C3CCC(N4CCN(C(C)=O)CC4)CC3)c3ncnc(N)c23)ccc1NC(=O)c1cc2ccccc2n1C (centres undefined)	0.075
CCCCCN(CCC12CC3CC(CC(C3)C1)C2)C(=O)NCCCc1ccncc1	0.162
COc1c(OCCCN2CCOCC2)ccc2c3n(c(=NC(=O)c4cnc(N)nc4)nc12)CCN3	-1.04
Cc1c(Cn2c(C)nc3c(C(=O)O)cc(N4CCOCC4)cc32)cccc1C(F)(F)F	0.875
NCC(=O)Nc1ccc(-n2nc(C(F)(F)F)cc2-c2ccc3c(ccc4ccccc43)c2)cc1	-0.764
Cc1c(NC(=O)OC[C@@H]2COCCN2)cn2ncnc(Nc3ccc4c(cnn4Cc4cccc(F)c4)c3)c12	-0.48 and 1.05
COc1ccc(CC2c3cc(OC)c(OC)cc3CC[N+]2(C)CCC(=O)OCCCCCOC(=O)CC[N+]2(C)CCc3cc(OC)c(OC)cc3C2Cc2ccc(OC)c(OC)c2)cc1OC (centres undefined)	0.569
Cc1cnc(-c2cnc(NCCNc3ccc(C#N)cn3)nc2-c2ccc(Cl)cc2Cl)[nH]1	0.904
CS(=O)(=O)c1ccc(-c2cnc(N)c(C(=O)Nc3ccccc3)n2)cc1	-0.901
COc1cc(C(=O)NS(=O)(=O)c2ccccc2C)ccc1Cc1cn(C)c2ccc(NC(=O)OC3CCCC3)cc12	1.16
COC(=O)Nc1ccc(-c2nc(N3CCOCC3)c3cnn(C4CCN(Cc5cccnc5)CC4)c3n2)cc1	-0.853
COc1ccc2c(OCc3nnc4ccc(-c5ccccc5)nn34)ccnc2c1	0.23
CCCn1c(=O)c2[nH]c(-c3cnn(Cc4cccc(C(F)(F)F)c4)c3)nc2n(CC)c1=O	1.45

From PubChem BioAssay (NCATS)
